Nrf2 inh: inhibitors of Nrf2 signaling. A549 ARE-Fluc reporter, luciferase luminescence, 18-24 h. 360,000 compounds, 2.1% hits. AID 504444. Potency, µM (top dose mostly 46 µM), most hits filed as inhibitors; further: nearly all actives have a fitted effect of over 60% in size
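Concentration-response testing used A549 ARE_Fluc cells at 5000 cells/well. Following an 18-24 h compound incubation, viability was read by fluorescence (Ex 405/Em 525) and luciferase output by luminescence.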
Nrf2 activator: activators of Nrf2 (ARE) signaling; 410,000 compounds, 0.31% hits; AREc32 ARE-luciferase reporter (MCF7-derived line), luminescence, 24 h; AID 624171; Potency, µM (series often up to 46.1 µM), usual class: activators; further: nearly all actives have a fitted effect of over 65% in size
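Cells of the AREc32 ARE-luciferase line are plated in OPTI-MEM containing 5% FBS and left overnight at 37 deg C. Compounds are pinned in, incubation continues 24 hr, and firefly luciferase signal is then measured.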
A549 tox: counter-screen for Nrf2 inhibitors: cytotoxicity in A549 cells. A549 ARE-Fluc cells, CellTiter-Fluor viability, 18-24 h. Potency, µM (top dose mostly 46 µM), actives largely listed as inhibitors. 390,000 compounds, 0.16% hits
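A549 ARE-Fluc cells in 5% FBS OPTI-MEM, 5000 cells/well, rested 2 h then exposed to compounds in concentration-response for 18-24 h at 37 °C. Viability by CellTiter-Fluor fluorescence (Ex 405/Em 525) after 30 min; luciferase luminescence (BugLite, 15 min, RT) read afterwards.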
Pin1 inh: blocks the human prolyl isomerase Pin1 | Pin1 FP peptide displacement, HiFluor488, 10 min | Potency, µM (series often up to 115 µM), actives largely listed as inhibitors | 390,000 compounds, 0.009% hits | AID 504891; active means well fitted inhibition curve with a large enough effect in the polarisation, with a control signal flat, not every such curve was filed as active; inconclusive means small, poorly fitted or top-dose-only effect, or effect the other way, or a change in a side signal; inactive means no such curve, though single readings can be large or run the other way; the % refers to the polarisation
Target sequence (Q13526 whole entry, looked up): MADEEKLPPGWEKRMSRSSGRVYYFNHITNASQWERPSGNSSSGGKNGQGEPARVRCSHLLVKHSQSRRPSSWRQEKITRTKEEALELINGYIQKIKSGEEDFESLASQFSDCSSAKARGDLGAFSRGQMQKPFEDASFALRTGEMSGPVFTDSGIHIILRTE
A number is an active result; – = inactive; ? = inconclusive; · = no result shown; [ ] = remark or other dose. Sampled rows, rich in hits. Any-hit rate of the full collection: about 2.2%. Unless noted, the call rests on the fitted dose curve; in most records, active means well fitted curve in the direction sought with a large enough effect; inconclusive means small, poorly fitted or top-dose-only effect, or another doubt; inactive means no such curve, though single readings can be large; an effect the other way counts as inactive or inconclusive.

SMILES	Nrf2 inh	Nrf2 activator	A549 tox	Pin1 inh
CCc1ccc(C(=O)Nc2cccc(-c3nc4cc(C(C)C)ccc4o3)c2)cc1	?	–	–	–
COc1nc(N/N=C/c2cc3c(cc2Br)OCO3)nc(N2CCOCC2)n1	16.4µM	–	–	?
Cc1cc(S(=O)(=O)Nc2cc3c(cc2NCc2ccccc2)n(C)c(=O)n3C)ccc1F	?	12.6µM	–	–
O=C(CN1C(=O)c2ccccc2S1(=O)=O)c1ccccc1	·	–	–	–
CN1CCN(c2ccccc2NC(=O)c2ccc([N+](=O)[O-])o2)CC1	–	–	–	–
Cc1cc(C)cc(-n2c(SCC(N)=O)nc3c([nH]c4ccccc43)c2=O)c1	·	–	–	–
COc1ccc(-c2nc(NC(=O)C3CC(=O)N(c4ccc5c(c4)OCCO5)C3)sc2C)cc1 (stereo not drawn)	15µM	–	?	–
COc1ccc2cc(S(=O)(=O)N3CCCCC3)ccc2c1S(=O)(=O)N1CCCCC1	16µM	–	–	–
Cc1nc([N+](=O)[O-])c(Br)n1Cc1ccccc1	?	10µM	–	–
NC(=O)c1ccc(N2CCN(c3ccc(O)cc3)CC2)c([N+](=O)[O-])c1	18µM	–	–	?
Cc1ccc(C)c(N2CCN(Cc3nnnn3C3CCCCC3)CC2)c1	·	–	–	–
CC(C)[C@H](NC(=O)c1ccc(C(C)(C)C)cc1)C(=O)N1CCN(Cc2ccc3c(c2)OCO3)CC1	20.6µM	–	?	–
Cc1cc(OC(C)C(=O)Nc2c(C(=O)c3ccc(F)cc3)oc3ccccc23)ccc1Cl (stereo not drawn)	–	–	–	–
COc1ccc(NC(=O)C(=O)NCC(c2cccnc2)N2CCc3ccccc3C2)cc1 (stereo not drawn)	?	–	–	?
O=C1CN(C(=O)c2cccc(F)c2)C(c2ccc(F)cc2)c2cc(F)ccc2N1 (stereo not drawn)	–	–	–	–
Cc1cc2c(s1)c1cnn(Cc3cccc(C(F)(F)F)c3F)c(=O)c1n2C	–	·	–	–
COc1cc(OC)cc(-c2nnc3n2N=C(c2ccccc2OC)CS3)c1	?	·	–	–
COc1ccc(Cn2nnnc2CN(Cc2cc3ccc(C)cc3[nH]c2=O)C2CCCC2)cc1	21µM	–	?	–
CC1=CC(=O)C=C/C1=C(/c1ccc(O)cc1C)c1ccccc1S(=O)(=O)O	–	–	–	–
Nc1[nH]n(-c2ccccc2)c(=O)c1N=Nc1ccccc1[N+](=O)[O-]	–	–	–	–
CCc1ccccc1-n1c(SCC(=O)Nc2ccc(C)cc2)nc2n[nH]c(C)c2c1=N	·	–	–	?
Cc1c(C(=O)NCCSCc2c(Cl)cccc2Cl)cccc1[N+](=O)[O-]	9.2µM	–	–	–
COCCNC(=S)N1CCN(c2nc(-c3ccc(Cl)cc3)cs2)CC1	?	–	–	–
CCOc1ccc(CNC(=O)Cn2c(=O)c3cccn3c3ccccc32)cc1	16µM	–	–	?
COc1ccc(OC)c(CCNC(=O)Cn2ccc3cc(S(=O)(=O)N4CCCCC4)ccc32)c1	?	–	–	–
SMILES	Nrf2 inh	Nrf2 activator	A549 tox	Pin1 inh
Cc1cc(Br)ccc1NC(=O)c1ccc(NS(=O)(=O)c2c(C)noc2C)cc1	?	–	–	–
O=C(COc1ccc(S(=O)(=O)NC2CCCC2)cc1)N1CCCCC1	–	–	–	–
Cc1ccc(C(=O)N(C)CC(=O)Nc2ccc(Cl)c(C(F)(F)F)c2)cc1S(=O)(=O)N1CCCCC1	5.8µM	–	?	–
COc1ccc(-n2cc(-c3ccc4c(c3)OCO4)n(CC(=O)Nc3cccc(C)c3C)c2=O)c(OC)c1	13µM	–	?	–
CCc1ccc(-c2cc(C)no2)cc1S(=O)(=O)NCCN1CCC(C)CC1	–	–	–	–
CN1C(=O)c2ccccc2Sc2ccc(NC(=O)Nc3ccccc3F)cc21	20.6µM	–	–	–
COc1ccc(S(=O)(=O)Nc2ccc3c(c2)N(C(C)=O)CCC3)cc1	11.6µM	–	–	–
Nc1[nH]c2cc([N+](=O)[O-])ccc2c1-c1ccccn1	–	–	13µM	?
Cc1ccc(NC(=S)N2CCN(Cc3ccc4c(c3)OCO4)CC2)c(C)c1	?	–	–	–
Cn1c(=O)n(C)c2cc(NS(=O)(=O)c3ccccc3)c(NCc3ccccc3)cc21	?	12.6µM	–	–
O=C(Cc1csc(-c2cccc(Cl)c2)n1)Nc1cccc(S(=O)(=O)NC2=NCCC2)c1	23.1µM	–	–	–
CN1CCN(c2ccc(-c3ccc4ccccc4n3)cc2)CC1	10.3µM	–	–	–
O=C(N/N=C\c1ccc(CNS(=O)(=O)c2ccccc2)o1)C(=O)Nc1ccc(F)cc1	–	–[9.22 µM]	–	–
COC(C(=O)Nc1ccc(S(=O)(=O)Nc2cccc3ccccc23)cc1)c1ccccc1 (stereo not drawn)	23µM	–[9.22 µM]	–	–
CCCCN(CCCC)CCCNC(=O)c1cc(-c2ccc(Cl)s2)nc2ccccc12	–	–	–	–
COC(=O)CN1C(=O)[C@@H]2[C@H](C1=O)[C@@H]1CC(C(=O)OC)=C[C@@H](C(=O)OC)C3C1=C(C(=O)[C@]3(C)NC(=O)c1ccccc1)[C@@H]2C (stereo partly drawn)	–	·	–	–
CCN(CC)S(=O)(=O)c1ccc(N2CCN(c3ccccc3O)CC2)nc1	18µM	–	–	–
O=c1oc2ccccc2cc1-c1nc(-c2cccs2)no1	·	12.6µM	–	–
Cc1ccc(CSCCNC(=O)C2CCN(S(=O)(=O)Cc3ccccc3)CC2)cc1	–	–	–	–
COc1cccc(-c2ncc3ccccc3c2COC(=O)N2CCOCC2)c1	–	–	–	–
COc1ccc(-c2nc(-n3c(C)c(C(C)=O)c(C(C)=O)c3C)sc2C)cc1OC	–	–	–	–
Cc1nn(C)cc1CN(C)Cc1ccc(OCC(O)CN2CCCCC2)cc1 (stereo not drawn)	–	–	–	–
N#Cc1ccsc1NC(=O)CSc1ncn[nH]1	–	–	–[1.84 µM]	–
CSc1ccc2nnc(-c3ccc(C)cc3)n2n1	–	·	–	–
COc1cc(-c2ccno2)ccc1S(=O)(=O)N1CCN(c2cccc(Cl)c2)CC1	·	–	–	–
SMILES	Nrf2 inh	Nrf2 activator	A549 tox	Pin1 inh
Brc1ccc2[nH]c3c(N4CCc5ccccc5C4)ncnc3c2c1	9.2µM	–	–	–
CC(=O)N1CCc2cc(S(=O)(=O)Nc3ccc(C)c(C)c3)ccc21	14.6µM	·	–	–
COc1ccc(C2Nc3ccccc3C(=O)N2CCc2ccc(Cl)cc2Cl)cc1COc1ccc(NC(C)=O)cc1 (stereo not drawn)	–	·	–	–
COC(=O)C1=C(C(=O)OC)[C@@H]2N(Cc3ccccc3)c3ccccc3[C@@]23C[C@@H](C(=O)OC)N(C(=O)CC(C)C)C3=N1	–	–	–	–
O=Cc1ccc2ccc3cccnc3c2n1	–	–	–	–
CCn1nc(C)c(C(=O)Nc2cc(Oc3cc(C)cc(C)c3)cc([N+](=O)[O-])c2)c1C	20.6µM	–	?	–

Screening results from PubChem BioAssay.
